Cav3 T inh: human Cav3.2 channel inhibition, primary screen | B-score at 10 µM | 4% of 100,000 active | O95180 | Cav3.2-expressing cells, Fluo-4 calcium fluorescence FDSS; active compounds read low;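 active = single-dose well whose peak fluorescence ratio is a statistical outlier from its plate by either plate-standardised score or position-corrected B-score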
CYP2C19 inhib: human CYP2C19 inhibition; CYP2C19 Supersomes, luciferin-H EGE luminescence, 30 min; inhibition, % at 5 µM; 21% of 96,000 active;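 active = CYP2C19 inhibition above a set limit at 5 µM in the primary screen, cut at about 50% in these data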;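 also: plate controls were negative control wells for no effect and 2.5 mM tranylcypromine positive control for full effect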
CYP2C9 act: CYP2C9 (human) activation; AID 1024; activation factor at 5 µM; recombinant CYP2C9, luciferin-H conversion, luminescence; active compounds read high; factor 1 = untreated enzyme, 0 = blocked; 1.4% of 96,000 active; P11712;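 active = activation factor of 2 or more for CYP2C9 at a 5 µM dose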;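 also: 0 = sulfaphenazole-blocked wells and 1 = vehicle-only wells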
CYP2C9 inh: human CYP2C9 inhibition | 20% of 96,000 active | CYP2C9 Supersomes, luciferin-H conversion, luminescence | AID 777 | inhibition, % at 5 µM;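 active = blocking of liver enzyme CYP2C9 beyond about 50% at 5 µM, limit read from the data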
CYP2C19 activ: cytochrome P450 2C19 (human) activation. recombinant CYP2C19, luciferin-H EGE luminescence; active compounds read high; 0 = fully inhibited enzyme, 1 = untreated enzyme. 96,000 tested, under 10 active. P33261. activation factor at 5 µM;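 active = activation factor of at least 2 at 5 µM in the primary screen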;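 also: 0 = wells with 2.5 mM tranylcypromine and 1 = vehicle-only wells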
* hit, by the source's call; . = not tested or not shown. The list is a sample of the results.

SMILES | Cav3 T inh | CYP2C19 inhib | CYP2C9 act | CYP2C9 inh | CYP2C19 activ
O=C(NCC(=O)N(c1cccnc1)C(C(=O)NCc1ccco1)c1ccccc1)c1ccco1 (configuration not stated) | . | 27 | 1 | 1 | 0.7
Cc1ccc(S(=O)(=O)N(C)Cc2nc(-c3ccncc3)no2)cc1 | 0.72 | 92* | 0.3 | 69* | 0.1
COC(=O)c1c(C(=O)OC)c(-c2ccccc2)n2c1CCC2 | 1.5 | 12 | 1.1 | -7 | 0.9
CC1CCc2nc(NC(=O)CN3CCN(Cc4ccc5c(c4)OCO5)CC3)sc2C1 (configuration not stated) | -3.3 | 72* | 0.2 | 76* | 0.3
NS(=O)(=O)c1cccnc1Nc1ccc(Cl)c(Cl)c1 | . | 50 | 0.6 | 43 | 0.5
COc1cc(C)nc(Oc2ccc(=O)n(C)n2)n1 | 0.58 | -5 | 0.9 | 10 | 1.1
